This note sets out measurements from PubChem BioAssay (NCI).

This assay has as its system MDA-MB-468 breast. The assay can be described thus: NCI-60 one-dose screen, 48 h (100 = growth as untreated, 0 = no growth, -100 = all killed). The conditions noted are these: 10 µM unless noted.

The panel holds about 83,000 compounds, 20% with a hit somewhere; the sample as a whole holds those more often.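 How to read the values: 0–100, growth inhibition (40 = 60% inhibited); 0, no net growth; -100 to 0, cell death (-40 = 40% of starting cells died; -100 = all dead).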 Activity calls are given as the source filed them. The calls were made as follows: active = growth percent below 10; inactive = the rest.

In the case of `CN1CCN(c2ccc(Nc3nc(NCCNS(=O)(=O)c4ccc5ccccc5c4)c4sccc4n3)cc2)CC1`, the growth is 2.8% (active). With `COC(=O)c1ccccc1C(=O)c1c(C)cc(C)cc1C` the figure was 103% (inactive); with `CCNC(=O)c1[nH]cc(-c2ccc(OC)cc2)c1-c1cc(OC)c(OC)c(OC)c1`, 18.5% (inactive). For the compound `Cc1cccc2c(=O)c3c(sc12)c(NCCCNCCO)nc1ccccc13`, the growth is 16.3% (inactive).

For `CC(=O)c1nn(-c2ccccc2)/c(=N\N=C\c2coc3ccc(F)cc3c2=O)s1`, the growth was 115% (inactive).

In the case of `COc1cc(/C=C2\C(=O)Nc3ccccc32)ccc1OCc1ccc(Cl)cc1`, the growth was 102% (inactive). With `COc1nc2c(c(=O)n1C)N=C1c3ccccc3C(=O)C1C(c1ccccc1)N2` (stereo unspecified) the figure was 82.5% (inactive); with `CSc1nc(N)c(N=Nc2ccc(S(=O)(=O)Nc3nnc(C)s3)cc2)c(=O)[nH]1`, 93.4% (inactive); with `CC(=O)OCC(=O)C1CCC=CC1OC(C)=O` (stereo unspecified), 85.6% (inactive). With `CCOc1ccc2c(c1)CC[C@@H]1[C@@H]2CC[C@]2(C)[C@@H](O)[C@@H](O)C[C@@H]12` the figure was 87.5% (inactive). With `COc1ccc(Sc2[nH]c(C(C)=O)c3ccccc23)cc1` the figure was -6.04% (active); with `Cc1ccc(-c2cc3nc(C(Cl)Cl)nc(C)n3n2)cc1`, 110% (inactive); with `COc1cccc(C2C(C#N)=C(N)Oc3c2ccc2ccccc32)c1` (stereo unspecified), 11.6% (inactive).

For `O=C1Nc2ccccc2/C1=C\c1nc(-c2ccccc2)n2ccccc12`, the growth was -1.63% (active). `Cc1cccc(NC(=O)c2sc3nc4c(cc3c2N)CCCC4)c1`: the growth is 24.7% (inactive). With `O=C(N/N=C/c1ccncc1)c1ccccc1Nc1cccc(C(F)(F)F)c1` the figure was 48.7% (inactive). With `CCCCN(CCCC)Cc1c(C)[nH]c2cc(OC)ccc2c1=O` the figure was 113% (inactive). As for `O=C(Cn1c(-c2ccc([N+](=O)[O-])cc2)nc2ccccc21)NNC(=O)c1cccnc1`, the figure is -12.6% (active); as for `CC1CCCCN1CCCNC(=O)c1ccc2c(c1)sc1nc(-c3ccc(F)cc3)cn12` (stereo unspecified), 96.3% (inactive); as for `CCN(Cc1ccccc1)c1ccc(C=O)cc1`, 62.9% (inactive). With `N[C@@H](CO)C(=O)O`, the growth was 103% (inactive). On to `CC(=O)N1N=C(c2ccc(Nc3ccnc4cc(Cl)ccc34)cc2)CC1c1ccc(Cl)cc1` (stereo unspecified), for which the growth was 24.3% (inactive). Take `COc1ccccc1/C=N\Nc1ccc([N+](=O)[O-])cn1`: the growth was 109% (inactive).

With `Cc1ccc2c(/C=C/C(=O)c3cc(CN4CCOCC4)c(O)c4nc(C)ccc34)cc(CN3CCOCC3)c(O)c2n1`, the growth was -40.4% (active).

Take `CN(C)CCNc1nc2c3cc(Cl)ccc3nn2c2ccccc12`: the growth is 74.2% (inactive). As for `O=C(O)c1cn(C2CC2)c2cc(N3CCN(C(=O)N(c4ccccc4)c4nc(-c5ccccc5)cs4)CC3)c(F)cc2c1=O`, the figure is -0.856% (active); as for `C=C(C)[C@@H]1CC[C@]2(C=O)CC[C@]3(C)[C@H](CC[C@@H]4[C@@]5(C)C/C(=C/c6cccnc6)C(=O)C(C)(C)[C@@H]5CC[C@]43C)[C@@H]12`, 80.4% (inactive). On to `COc1cnc2c(c1)C(=O)c1c-2n(CCCNC(C)C)c(=O)c2cc([N+](=O)[O-])ccc12`, for which the growth is -55.8% (active). `COc1ccc(-c2csc(NC(=O)CN3CCN(c4cc5c(cc4F)c(=O)c(C(=O)O)cn5C4CC4)CC3)n2)cc1`: the growth is -0.675% (active). As for `C=C(C)[C@@H]1CC[C@]2(C(=O)O)CC[C@]3(C)[C@H](CC[C@@H]4[C@@]5(C)C/C(=C/c6ccco6)C(=O)C(C)(C)[C@@H]5CC[C@]43C)[C@@H]12`, the figure is -27.1% [100 µM] (active); as for `COc1ccc(/C=C/C(C)=N/OCC(=O)O)cc1`, 95.6% (inactive); as for `Oc1ccccc1/C=N/Nc1nc2ccccc2s1`, 21.5% (inactive). Consider `N#Cc1c(-c2cccs2)cc(-c2cnccn2)nc1SCC(=O)Nc1ccc(Br)cc1`, for which the growth is 81.1% (inactive). As for `C=C1C(=O)O[C@H]2[C@H]1CC/C(COC(=O)/C=C/c1cccnc1)=C\CC[C@@]1(C)O[C@@H]21`, the figure is 10.9% (inactive). With `Cc1ccc(-n2c3c(c(-c4ccccc4)c2-c2ccccc2)C2=NCCN2C=N3)cc1` the figure was 81.8% (inactive); with `CCOC(C=O)OCC`, 102% (inactive). As for `COc1cc(C2C3CC4CCCC[C@H]4N3[C@@]3(C(=O)Nc4cc(Cl)ccc43)C2C(=O)c2nc3ccccc3[nH]2)cc(OC)c1OC` (stereo partly specified), the figure is 52.8% (inactive); as for `Cc1ccc(Oc2c(/C=N/NC(=O)Cn3c(=O)sc4ccccc43)c(C)nn2-c2ccccc2)cc1`, 41% (inactive). In the case of `Fc1ccc2[nH]cc(-c3nonc3-c3c[nH]c4ccc(Br)cc34)c2c1`, the growth was 44.3% (inactive). As for `C=C1C(=O)O[C@H]2[C@H]1CC/C(COC(=O)CCC(=O)OC/C1=C/CC[C@@]3(C)O[C@H]3[C@H]3OC(=O)C(=C)[C@@H]3CC1)=C\CC[C@@]1(C)O[C@@H]21`, the figure is -39% (active); as for `COc1cc(C2CC(c3cccc(Nc4ccncc4)c3)=NN2c2ccc(Cl)cc2)cc(OC)c1OC` (stereo unspecified), 10.3% (inactive); as for `O=C1OCC2=C1C(c1cccc(F)c1)c1cc3c(cc1N2CCO)OCCO3` (stereo unspecified), -8.31% (active). As for `O=C(Oc1ccc[nH]c1=O)c1cccc(Cl)c1`, the figure is 89.8% (inactive). As for `CC(=O)Cc1ccc(-c2ccccc2)cc1`, the figure is 93.7% (inactive); as for `CCCCCCCCN(CCCCCCCC)C(=O)CCl`, 79.9% (inactive).

In the case of `Nc1cc(C(=O)O)cc(-n2c(O)c(C=C3N=c4ccccc4=N3)sc2=S)c1`, the growth is 105% (inactive).

Turning to `O=c1c(Cc2ccc(F)cc2)cc(-c2ccccc2)nn1C/C(=N/O)c1ccccc1`, the growth is 41.2% (inactive). On to `O=C(Nc1nc2ccc(C(=O)N3CCN(c4ccc(Cl)c(Cl)c4)CC3)cc2s1)c1ccc(NCCc2ccccc2)c([N+](=O)[O-])c1`, for which the growth was 88.6% (inactive). With `CCOC(=O)CC1CSC(Nc2ccccc2)=N1` (stereo unspecified) the figure was 106% (inactive). As for `CC1Cc2c(Cl)ncnc2N(C)c2ccc(F)cc21` (stereo unspecified), the figure is 64.5% (inactive); as for `COc1ccc(C(=O)C(C#N)c2cc(OC)c(OC)c(OC)c2)cc1` (stereo unspecified), 102% (inactive); as for `O=C1c2ccccc2NC(c2cn(-c3ccccc3)nc2-c2cccnc2)N1Cc1ccccc1` (stereo unspecified), 102% (inactive).

For `COc1ccc(/C=C/C(=O)c2c(C)nc3ccccc3c2/C=C/c2ccccc2)c(OC)c1`, the growth was 87% (inactive). Consider `CC(=O)Oc1ccccc1C(=O)Nc1cc(C(C)C)ccc1C`, for which the growth is -5.42% (active). With `CN1CCN(c2cc3c(cc2F)c(=O)c(C(=O)O)cn3-c2ccc(F)cc2)CC1` the figure was 110% (inactive). As for `C/C(=C\CCc1ccoc1)CC/C=C(\C)CCCNc1ccc(F)cc1`, the figure is 89.8% (inactive).
